Screening data from PubChem.
VDR inh – blocks the human vitamin D receptor; P11473; VDR-SRC2-3 peptide fluorescence polarization, 2 h; Potency, µM, without a hit: max response, negative = inhibition, hits mostly inhibitors; 400,000 tested, 0.93% active; AID 504847; note: % is set by controls: 0 for no effect and ±100 for the full control effect
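After 23 nl compound addition and a short centrifugation, plates sat for 2 hours at ambient temperature; polarization of fluorescence then indicated loss of VDR binding to peptide SRC2-3.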
EPAC1 agonist – EPAC1 (human) agonism; 360,000 tested, 0.073% active; O95398; EPAC1 agonist qHTS, biochemical assay; response scale: 100% = response to 6.5 mM cAMP; Potency, µM (top dose mostly 154 µM), for inactives: at the top dose activation, usual class: activators; note: nearly all actives have a fitted effect of over 60% in size
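EPAC1 100 nM, Rap1B–BODIPY-GDP 250 nM, unlabeled GDP 50 uM; compound titration; 5 min RT; kinetic read ex480/em540 at 5-min intervals ×30 min; data normalized to 6.5 mM cAMP agonist control.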
EPAC2 antagonist – blocks human EPAC2 exchange factor; AID 720708; Potency, µM (series often up to 114 µM), for inactives: top-dose activity, negative = inhibition, hits mostly inhibitors; 360,000 tested, 0.18% active; EPAC2 GEF exchange of Rap1B-BODIPY-GDP, fluorescence; Q8WZA2; note: % is set by controls: 0 for no effect and ±100 for the full control effect; nearly all actives have a fitted effect of over 45% in size
EPAC2 agonist – agonists of human EPAC2 (RAPGEF4) | 360,000 tested, 0.079% active | EPAC2 activation, biochemical qHTS; response scale: 100% = 6.5 mM cAMP response | Potency, µM (titrated, usually from 154 µM), without a hit: at the top dose activation, actives largely listed as activators; note: nearly all actives have a fitted effect of over 50% in size
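Readout is BODIPY fluorescence (480 nm excitation, 540 nm emission), which falls as labeled GDP is exchanged off Rap1B. EPAC2 at 100 nM acted on 250 nM RAP1B-BODIPY-GDP with 50 uM GDP present.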
EPAC1 antagonist – blocks human EPAC1 exchange factor | O95398 | Potency, µM (doses to about 115 µM), for the others: top-dose activity change, negative = inhibition, hits mostly inhibitors | EPAC1 GEF assay, Rap1b-BODIPY-GDP exchange fluorescence | 360,000 tested, 0.14% active;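 note: plate controls were vehicle for no effect and positive control for full effect; nearly all actives have a fitted effect of over 50% in size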
USP1 inh – inhibitors of human USP1/UAF1 deubiquitinase | O94782 | recombinant USP1/UAF1, Ub-Rhodamine cleavage fluorescence | Potency, µM (highest dose often 57.1 µM), for inactives: at the highest dose activity change, negative = inhibition, most hits filed as inhibitors | 390,000 tested, 0.23% active | AID 743255; note: % is set by controls: 0 for no effect and ±100 for the full control effect; nearly all actives have a fitted effect of over 60% in size
Target sequence (O94782 whole entry, looked up): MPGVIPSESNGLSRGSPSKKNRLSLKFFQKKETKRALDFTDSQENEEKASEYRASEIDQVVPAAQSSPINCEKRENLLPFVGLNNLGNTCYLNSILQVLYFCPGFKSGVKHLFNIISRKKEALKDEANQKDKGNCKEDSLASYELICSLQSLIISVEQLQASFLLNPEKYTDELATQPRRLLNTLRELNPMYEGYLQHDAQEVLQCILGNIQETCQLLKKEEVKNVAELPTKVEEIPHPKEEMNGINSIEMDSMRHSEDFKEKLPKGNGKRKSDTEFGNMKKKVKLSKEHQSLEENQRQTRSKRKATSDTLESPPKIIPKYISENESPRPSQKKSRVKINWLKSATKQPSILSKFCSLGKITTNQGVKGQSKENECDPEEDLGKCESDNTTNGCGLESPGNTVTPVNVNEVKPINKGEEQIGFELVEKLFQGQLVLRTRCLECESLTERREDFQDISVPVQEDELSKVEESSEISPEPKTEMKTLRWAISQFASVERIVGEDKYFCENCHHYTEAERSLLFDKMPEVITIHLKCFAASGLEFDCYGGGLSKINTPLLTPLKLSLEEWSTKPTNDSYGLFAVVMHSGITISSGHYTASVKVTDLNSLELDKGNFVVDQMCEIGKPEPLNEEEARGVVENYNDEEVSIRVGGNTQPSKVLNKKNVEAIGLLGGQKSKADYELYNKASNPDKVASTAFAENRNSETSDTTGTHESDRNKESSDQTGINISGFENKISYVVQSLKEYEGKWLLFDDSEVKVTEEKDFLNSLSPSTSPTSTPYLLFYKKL
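1 nM enzyme complex + cpd, 15 min RT; start with Ub-Rho 150nM final; kinetic fluorescence ex 480/em 540, 6 reads q60 s. Buffer 50mM HEPES pH 7.8, 0.5mM EDTA, 0.1 mg/ml BSA, 1mM TCEP, 0.01% Tween-20.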
* marks the source's active call; other numbers are inactive results; ? = inconclusive; / = no result given; ! = not active in a repeat. A selection: hits, their analogues and other compounds. The true share with any hit is near 1.2%. Calls come from the whole dose curve; as a rule, active = well fitted curve in the direction sought with a large enough effect; inconclusive = small, poorly fitted or top-dose-only effect, or another doubt; inactive = no such curve, though single readings can be large; an effect the other way counts as inactive or inconclusive. Potency is the fitted concentration of half-maximal effect.

SMILES	VDR inh	EPAC1 agonist	EPAC2 antagonist	EPAC2 agonist	EPAC1 antagonist	USP1 inh
Cc1cc(C)nc(NS(=O)(=O)c2ccc(NC(=O)CN3C(=O)S/C(=C\c4ccccc4)C3=O)cc2)n1	-12.9%	5.5%	-11.1%	5.8%	79.4µM*	?
COc1ccc(C[C@@H]2OC3(C=CC(=O)C=C3)O[C@H]2Cc2ccc(OC)cc2)cc1	?	6.9%	1.9%	-9.7%	-24.8%	-22.2%
Cc1[nH]n(C(N)=S)c(=O)c1N=Nc1ccc2ccccc2c1	?	11.3%	-17.2%	14.0%	-16.4%	-12.2%
COc1ccc(-c2ccccc2C2C3C=CCCC3(C)C(=O)N2Cc2ccccc2)cc1 (stereo unspecified)	79.4µM*	/	/	/	/	/
O=[N+]([O-])c1ccc(COc2cccc(CNc3ccc(F)cc3)c2)cc1	-8.6%	4.2%	-1.9%	10.3%	-23.0%	-10.9%
Fc1cc(F)c(F)c(SCCc2ccncc2)c1F	50.1µM*	13.3%	-3.8%	4.4%	4.6%	-8.1%
Cn1c(=O)n(C)c2cc(NS(=O)(=O)c3ccc(C(C)(C)C)cc3)c(NCc3ccccc3)cc21	-8.8%	/	/	/	/	?
CC(=O)n1cc(C(C[N+](=O)[O-])SCCN)c2ccccc21 (stereo unspecified)	22.4µM*	10.7%	6.9%	19.7%	2.8%	-22.7%
COc1ccc(NC(=O)C(C)(C)Oc2ccc(Cl)cc2)cn1	9.1%	12.5%	3.7%	-5.5%	6.8%	-20.9%
Fc1ccc(COc2ccccc2C(=S)N2CCCC2)cc1	50.1µM*	7.4%	-13.2%	5.6%	-12.9%	-24.8%
CCCOc1cccc(C(=O)N2CCCCC2CCN2CCCCC2)c1 (stereo unspecified)	7.3%	/	/	/	/	-17.4%
CC(=O)Nc1cccc(C(=O)/C=C/c2ccc(N(C)C)cc2)c1	-2.6%	-3.7%	40.3%	6.4%	23.3%	5.62µM*
Cc1noc(C)c1C(=O)N1CCC2(CC1)CN(c1ccccn1)C2	-1.9%	/	/	/	/	/
CCN1CCc2c(sc(NC(=O)c3ccc(S(=O)(=O)N(C)c4ccccc4)cc3)c2C(=O)NC)C1	?	8.3%	18.4%	100µM*	7.0%	?
Cc1cn(C2CC3OCC(NC(=O)C4CCCN4C(=O)OC(C)(C)C)C3O2)c(=O)[nH]c1=O (stereo unspecified)	-4.2%	/	/	/	/	/
CS(=O)(=O)C1=NSC2=NC(=O)/C(=C\c3ccc(OS(=O)(=O)c4ccccc4)cc3)C(=N)N21	35.5µM*	-2.2%	?	11.0%	?	-16.3%
O=C(Nc1ccc(-c2csc(Nc3cccc(C(F)(F)F)c3)n2)cc1)c1ccccc1	2.5%	-24.9%	-10.8%	1.4%	-40.6%	-26.9%
Oc1cccc(C=Nc2cccc3ccccc23)c1O	28.2µM*	-4.7%	11.6%	11.9%	50.1µM*	?
COc1cccc(C(Nc2ccccc2)c2ccc3ccc(C)nc3c2O)c1 (stereo unspecified)	/	-4.1%	-10.7%	9.4%	2.2%	/
CN1C(=O)N(C)C2=NNC=NC2(O)C1=O (stereo unspecified)	-16.0%	/	/	/	/	/
O=C(O)/C=C/c1ccccc1	9.5%	/	/	/	/	/
CCOCCCNc1nc2c(C)cccn2c(=O)c1/C=C1\SC(=S)N(CC(C)C)C1=O	-7.6%	8.5%	-2.4%	112µM*	1.5%	?
O=C(Oc1ccccc1)N1CCC[C@@]2(CCN(c3ccccc3)C2)C1	35.5µM*	/	/	/	/	/
CCN(CC)c1nc2ccccc2nc1C(C#N)C(=O)NCCc1ccccc1 (stereo unspecified)	-16.2%	13.7%	31.6µM*	-133.0%	-7.5%	149.9%
CC(C(=O)Nc1ccc(O)cc1C(=O)O)N1C(=O)/C(=C\c2cccs2)SC1=S (stereo unspecified)	44.7µM*	10.8%	-12.4%	12.5%	-15.9%	?
SMILES	VDR inh	EPAC1 agonist	EPAC2 antagonist	EPAC2 agonist	EPAC1 antagonist	USP1 inh
CCOc1cc(/C=C2\SC(=O)N(CC(=O)Nc3ccccc3F)C2=O)cc([N+](=O)[O-])c1O	?	-16.5%	?	-18.3%	?	-12.9%
COc1ccc2[nH]c(S(=O)Cc3ncc(C)c(OC)c3C)nc2c1 (stereo unspecified)	/	-23.1%	5.5%	-0.5%	12.0%	?
CCN(CC)S(=O)(=O)c1ccc(NC(=O)CSc2nnc3c(n2)[nH]c2ccccc23)cc1	16.3%	/	/	/	/	/
CCN(CC)S(=O)(=O)c1ccc(NC(=O)c2c(C)oc3ncnc(N4CCOCC4)c23)cc1	-5.9%	/	/	/	/	-17.0%
CC(=O)OCC1=C(C(=O)O)N2C(=O)C(NC(=O)CCn3nc(C)c(Cl)c3C)C2SC1 (stereo unspecified)	-12.7%	-1.6%	5.1%	-3.1%	-1.6%	-12.9%
CO[C@H]1OC2O[C@@]3(C)CC[C@H]4[C@H](C)CC[C@@H]([C@H]1C)[C@@]24OO3 (stereo partly specified)	4.9%	/	/	/	/	/
CCc1ccc(-n2cccc2/C=C2/C(=N)N3C(=NC2=O)SN=C3S(C)(=O)=O)cc1	?	-4.3%	-26.6%	-15.5%	79.4µM*	?
COc1ccc(CCNC(=O)CCn2c(=O)c3ccccc3n(Cc3cc(C)ccc3C)c2=O)cc1OC	5.3%	/	/	/	/	-7.7%
CC(=O)OCC1=C(C(=O)O)N2C(=O)C(NC(=O)CCn3nc(C(F)(F)F)c(Br)c3C3CC3)C2SC1 (stereo unspecified)	39.8µM*	0.0%	-0.7%	7.8%	-29.4%	-5.9%
O=C(Nc1cccc(Cl)c1)N1CCOCC1	27.0%	-4.9%	0.4%	5.2%	-27.5%	3.6%
CN1CCc2cccc3c2[C@@H]1Cc1ccc(O)c(O)c1-3	31.6µM*!	3.6%	-10.8%	1.3%	-5.5%	-9.8%
Nc1ccc(/C=C/C(=O)c2cccs2)cc1	-12.9%	15.9%	16.5%	23.9%	22.3%	25.1µM*
O=C1C(Cl)=C(Nc2ccc3cn[nH]c3c2)C(=O)c2ccccc21	?	0.9%	-9.3%	7.9%	-24.4%	15.8µM*
COc1cc(NC(=O)CSc2nnc3c4ccccc4n(C)c3n2)cc(OC)c1OC	4.8%	/	/	/	/	/
CSCC[C@H](NC(=O)[C@H](CC(C)C)NC(=O)CCNC(=O)[C@@H](NC(=O)[C@H](Cc1ccccc1)NC(=O)[C@H](CO)NC(=O)[C@@H](N)CC(=O)O)C(C)C)C(N)=O	-1.1%	/	/	/	/	/
CC(C)(C)NC(=O)NC(=O)CN1CCN(S(=O)(=O)c2ccccc2)CC1	-13.8%	3.2%	4.1%	-3.6%	-4.7%	-1.3%
O=C1C(=C(O)c2ccccc2)C(=O)c2ccccc21	-0.9%	6.4%	-0.3%	15.0%	-3.4%	?
Cc1[nH][nH]c(=O)c1C(c1ccc(-c2ccc(Cl)c(Cl)c2)o1)c1c(C)[nH][nH]c1=O	79.4µM*	-1.7%	-12.7%	9.9%	-7.4%	?
